Results filed as inconclusive are left out. Calls of active or inactive are those of the source. The call rests on the fitted dose curve; in most records, active means well fitted curve in the direction sought with a large enough effect; inconclusive means small, poorly fitted or top-dose-only effect, or effect the other way, or another doubt; inactive means no such curve, though single readings can be large or run the other way.

Pyruvate kinase PKLR (Homo sapiens), sequence (P30613 whole entry, looked up): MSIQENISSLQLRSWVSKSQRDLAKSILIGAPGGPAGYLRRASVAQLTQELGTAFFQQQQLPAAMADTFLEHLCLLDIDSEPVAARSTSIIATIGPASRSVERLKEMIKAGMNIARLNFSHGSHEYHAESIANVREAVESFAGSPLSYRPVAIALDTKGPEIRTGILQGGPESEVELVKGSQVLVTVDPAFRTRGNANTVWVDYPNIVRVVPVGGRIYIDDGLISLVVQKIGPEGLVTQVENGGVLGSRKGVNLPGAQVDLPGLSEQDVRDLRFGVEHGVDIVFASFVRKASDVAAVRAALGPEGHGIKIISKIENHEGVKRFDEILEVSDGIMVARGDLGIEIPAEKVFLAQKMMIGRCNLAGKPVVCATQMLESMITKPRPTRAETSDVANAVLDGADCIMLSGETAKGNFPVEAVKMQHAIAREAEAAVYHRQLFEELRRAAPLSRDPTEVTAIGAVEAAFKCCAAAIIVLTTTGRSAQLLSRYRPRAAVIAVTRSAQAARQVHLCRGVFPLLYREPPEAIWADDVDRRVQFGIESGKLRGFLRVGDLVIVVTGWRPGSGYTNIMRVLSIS

The assay has as its target Pyruvate kinase PKLR (Homo sapiens) (UniProt P30613). Put plainly: Secondary Concentration-Response Assay for Activators of Human Reticulocyte Pyruvate Kinase: for Probe SAR. Particulars: purified hPK-R, ATP production, Kinase-Glo luminescence; series mostly up to 57.5 µM. From the text: NIH Chemical Genomics Center [NCGC]
Wael M. Rabeh, Lyudmila Nedyalkova and Hee-Wan Park [Structural Genomics Consortium, 100 College St. Toronto, Ontario, Canada]
Human pyruvate kinase reticulocyte (hPK-R) enzyme was supplied as a highly purified (>95% pure) preparation from Structural Genomics Consortium in Toronto (Ontario, Canada) and assayed for its ability to generate ATP from ADP using phosphoenolpyruvate (PEP) as a substrate. ATP generation was detected in a coupled reaction by luciferase-mediated luminescence, an ATP-dependent process. Pyruvate kinase substrates, PEP and ADP, were present in the assay at Km and approximately 10-fold below Km respectively. The enzyme was assayed at an intermediate level of activity to screen for both inhibitors and activators.
NCGC Assay Protocol Summary for R-isoform
Three uL of substrate mix (at r.t.) in assay buffer (50 mM Imidazole pH7.2, 50 mM KCl, 7 mM MgCl2, 0.01% Tween 20, 0.05% BSA) was dispensed into white solid bottom 1,536 well microtiter plates so that the final concentrations of substrates in the assay were 0.1 mM ADP and 0.5 mM PEP. 23 nL of compound were delivered by a pin tool and 1 uL of enzyme mix (final concentration of 0.1 nM) in assay buffer (4 degree Celsius) was added. Plates were incubated at room temperature for 1 hour. Two uL of detection mix (Kinase-Glo, Promega; at 4 degree Celsius protected from light) was added and luminescence read by a ViewLux (Perkin Elmer) at 1 second exposure/plate. Data were normalized to the uninhibited (row 31). Additionally, a no enzyme and 5-fold enzyme control was dispensed in row 32, split equally between the two conditions.
(Kinase-Glo measures the ATP left after a reaction by luminescence.)
In the case of `O=C1NS(=O)(=O)c2ccccc21`, the call was inactive.
As to `O=C1CCc2cc(S(=O)(=O)Nc3ccccc3F)ccc2N1`, the result was inactive.
As to `O=C1CCc2cc(S(=O)(=O)Nc3cc(F)cc(Cl)c3)c(F)cc2N1`, the result was inactive.
For `O=C1CCc2cc(S(=O)(=O)Nc3cccc(-c4ccccc4)c3)ccc2N1`, the call was inactive.
As to `O=C(O)c1ccccc1SC1=NS(=O)(=O)c2ccccc21`, the molecule was called inactive.
Turning to `O=C1c2ccccc2C(=O)N1c1ccccn1`, the result was inactive.
For `O=C1c2ccccc2C(=O)N1C1CCCCC1` the value was “inactive”.
Turning to `O=C1c2ccccc2C(=O)N1Cc1cccnc1`, the call was inactive.
For `Cc1ccc(Cl)cc1NS(=O)(=O)c1cc2c(cc1Cl)CCC(=O)N2` the value was “inactive”.
Turning to `Cc1ccc(NS(=O)(=O)c2ccc3c(c2)CCC(=O)N3)cc1Cl`, the outcome was inactive.
As for `Cc1c(Cl)cccc1NS(=O)(=O)c1cc2c(cc1Cl)CCC(=O)N2`, the call was inactive.
For `O=C1CCc2cc(S(=O)(=O)Nc3ccc(Cl)c(Cl)c3)c(F)cc2N1`, the molecule was classed as inactive.
As for `O=C1CCc2cc(S(=O)(=O)Nc3ccncc3)ccc2N1`, the entry is “inactive”.
Turning to `CC(C)Nc1cccc(S(=O)(=O)N2CCCN(S(=O)(=O)c3ccc4c(c3)OCCO4)CC2)c1`, the result was inactive.
For `O=C1CCc2cc(S(=O)(=O)Nc3ccc4c(c3)CCC4)ccc2N1` the value was “inactive”; for `Cc1ccc(N2C(=O)c3ccccc3C2=O)c(C)c1`, “inactive”; for `O=C1CCc2cc(S(=O)(=O)Nc3ccc4c(c3)OCCO4)ccc2N1`, “inactive”.
As for `O=C1CCc2cc(S(=O)(=O)Nc3cccc(B(O)O)c3)ccc2N1`, the molecule was classed as inactive.
For `Cc1ccc(NS(=O)(=O)c2ccc3c(c2)CCC(=O)N3)cc1` the value was “inactive”; for `Cc1cc(N2C(=O)c3ccccc3C2=O)no1`, “inactive”.
Turning to `O=C1c2ccccc2C(=O)N1c1ccc2ncccc2c1`, the result was inactive.
As to `Cc1ccc(C)c(SC2=NS(=O)(=O)c3cc(C(=O)NCc4ccccc4)ccc32)c1`, the outcome was inactive.
As for `O=C1CCc2cc(S(=O)(=O)Nc3cccc(Cl)c3)ccc2N1`, the molecule was classed as inactive.
As to `O=C1c2ccccc2C(=O)N1c1cnc2ccccc2c1`, the call was inactive.
Consider `O=C1c2ccccc2C(=O)N1c1cccc2ccncc12`, for which the molecule was called inactive.
For `Cc1cc(NS(=O)(=O)c2ccc3c(c2)CCC(=O)N3)ccc1Cl` the value was “inactive”.
As to `O=C1c2ccccc2C(=O)N1c1cncc2ccccc12`, the molecule was called inactive.
Take `Cc1cc(NS(=O)(=O)c2ccc3c(c2)CCC(=O)N3)ccc1F`: the molecule was classed as inactive.
On to `O=C1CCc2cc(S(=O)(=O)Nc3ccccn3)ccc2N1`, for which the result was inactive.
Take `CNc1cccc(S(=O)(=O)N2CCCN(S(=O)(=O)c3ccc4c(c3)OCCO4)CC2)c1`: the result was inactive.
`Cc1ccc(NS(=O)(=O)c2cc3c(cc2Cl)CCC(=O)N3)cc1Cl`: the molecule was called inactive.
As for `Cc1ccc(NS(=O)(=O)c2cc3c(cc2F)NC(=O)CC3)cc1Cl`, the molecule was classed as inactive.
On to `O=C1CCc2cc([S+](=O)([O-])NC3CCOCC3)ccc2N1`, for which the result was inactive.
For the molecule `O=C1CCc2cc(S(=O)(=O)Nc3cccc(F)c3)ccc2N1`, the outcome was inactive.
In the case of `O=C1CCc2cc(S(=O)(=O)Nc3ccc(F)cc3)ccc2N1`, the result was inactive.
Turning to `COC(=O)c1ccc2c(c1)S(=O)(=O)N=C2Sc1cc(C)ccc1C`, the call was inactive.
As for `O=C1c2ccccc2C(=O)N1c1cccc2ncccc12`, the entry is “inactive”; as for `O=C1CCc2cc(S(=O)(=O)Nc3ccc4ncccc4c3)ccc2N1`, “inactive”.
Turning to `O=C1c2ccccc2C(=O)N1c1cccc(Cl)c1`, the molecule was classed as inactive.
In the case of `O=C1CCc2cc(S(=O)(=O)NCc3ccccc3)ccc2N1`, the result was inactive.

These data come from PubChem BioAssay AID2534 (National Center for Advancing Translational Sciences (NCATS), 2010).
